Test results from PubChem BioAssay.
The source made the active and inactive calls. Unless noted, no rule for the calls is given here.

Experiments:
[1] = system: Wnt5a (protein binding on small-molecule microarray); test: small molecules binding Wnt5a protein – biophysical, small-molecule microarray, 635/667 nm fluorescence, primary screen (AID 1142); conditions: 635 nm fluorescence, higher = more signal;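 also: fluorescence read at 667 nm with signal to noise per printed feature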
[2] = ATP-based viability of Huh7 replicon cells – cell-based, CellTiter-Glo luminescence, basal, 48 h, cytotoxicity control for HCV replication inhibitor project, primary screen (AID 1143); conditions: higher = more signal, called active from +8 up or from −8 down;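 also: Huh7 hepatoma cells carrying a hepatitis C replication reporter with no stimulus; test concentration not given here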
[3] = Pseudomonas biofilm growth suppression – PAO1 strain, BacTiter-Glo luminescence, LB-PBS, primary screen (AID 1144); conditions: P. aeruginosa PAO1 biofilm, 12 h, higher = more signal
[4] = basal CRE-LacZ reporter activity in PC12 – cell-based, unstimulated, primary screen (AID 1145); conditions: no forskolin, luminescence, 4.5 h, higher = more signal, called active from +8 up or from −8 down
[5] = forskolin-driven CRE-LacZ activity in PC12 – cell-based, CRE-LacZ reporter, forskolin-stimulated, primary screen (AID 1146); conditions: luminescence, 4.5 h, higher = more signal, called active from +8 up or from −8 down;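 also: PC12 cells with 6xCRE LacZ reporter stimulated by forskolin 10 µM; beta-galactosidase reporter signal reflecting CREB driven transcription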
[6] = target: Streptavidin (Streptomyces avidinii) (UniProt P22629); test: compounds binding control protein streptavidin – biophysical, small-molecule microarray, 635/667 nm fluorescence, artefact control for SMM compound annotation, primary screen (AID 1147); conditions: higher = more signal;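 also: signal reflects streptavidin binding to arrayed compounds as a control protein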
[7] = probe aInhba binding on compound microarray – biochemical, small-molecule microarray, 635/667 nm fluorescence, primary screen (AID 1148); conditions: higher = more signal;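 also: score merges 667nm spot fluorescence with signal-to-noise for antibody binding to printed compounds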
Torsin-1A (Homo sapiens) [8] = target: Torsin-1A (Homo sapiens) (UniProt O14656); test: TOR1A wild-type binding on microarray – cell lysate, small-molecule microarray, lysate, 635/667 nm, primary screen (AID 1149); conditions: COS7 hTOR1A-WT lysate, 635 nm fluorescence, higher = more signal
Torsin-1A (Homo sapiens) [9] = target: Torsin-1A (Homo sapiens) (UniProt O14656); test: torsin A mutant lysate binding on microarrays – cell lysate, small-molecule microarray, COS7 lysate, 635/667 nm fluorescence, primary screen (AID 1150); conditions: COS7 hTOR1A mutant lysate, 635 nm fluorescence, higher = more signal;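 also: score pools 667 nm emission and signal to noise measuring lysate protein binding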
[10] = system: Sonic hedgehog protein (Shh); test: Sonic hedgehog microarray binding compounds – biochemical, small-molecule microarray, 635/667 nm fluorescence, primary screen (AID 1151); conditions: 635 nm fluorescence, higher = more signal;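 also: Shh protein binding to compounds spotted on small-molecule microarray slides; score combines spot fluorescence intensity with signal-to-noise across triplicate slides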
[11] = optical density shifts of acrAB sulA E. coli – strain DRC41, OD650, 48 h, E. coli filamentation inducer project, primary screen (AID 1152); conditions: higher = more signal, called active from +8 up or from −8 down;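 also: E. coli MC1000 strain DRC41 lacking acrAB efflux pump and sulA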
[12] = probe aLefty1 binding on compound microarray – biochemical, small-molecule microarray, 635/667 nm fluorescence, primary screen (AID 1153); conditions: higher = more signal;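 also: score merges spot fluorescence with signal-to-noise ratio from the scanned slide images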
[13] = plasmodial surface anion channel blockers, osmotic lysis – cell-based, P. falciparum Indochina, OD700, 1 h, primary screen (AID 1154); conditions: P. falciparum Indochina infected RBC osmotic lysis, higher = more signal, called active from +8 up or from −8 down
[14] = plasmodial surface anion channel blockers, osmotic lysis – cell-based, P. falciparum Indochina, OD700, 2 h, primary screen (AID 1155);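 also: lysis reports solute entry through the parasite surface anion channel PSAC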; conditions: P. falciparum Indochina infected erythrocytes, higher = more signal, called active from +8 up or from −8 down
[15] = changes in parasitized red cell lysis, either direction – P. falciparum Indochina, OD700, 3 h, PSAC antagonist project, primary screen (AID 1156); conditions: P. falciparum-infected erythrocytes, osmotic lysis, higher = more signal, called active from +8 up or from −8 down
[16] = plasmodial surface anion channel blockers, osmotic lysis – cell-based, P. falciparum Indochina, OD700, 18 h, primary screen (AID 1157); conditions: P. falciparum Indochina infected erythrocytes, osmotic lysis OD700, 18 h; higher = more signal, called active from +8 up or from −8 down
[17] = S6 kinase pathway phospho-S6 level changes – cell-based, A549, cytoblot, luminescence, serum-stimulated, primary screen (AID 1158); conditions: 5 h, higher = more signal;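 also: serum-stimulated A549 lung adenocarcinoma cells; signal is phosphorylated S6 detected by cytoblot immunostaining with HRP secondary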
[18] = target: NADPH oxidase 2 (Homo sapiens) (UniProt P04839); test: compounds shifting NOX2 Amplex Red fluorescence – cell-based, HEK293-NOX2, PMA-stimulated, NOX inhibitor project, primary screen (AID 1159); conditions: 45 min, higher = more signal, called active from +8 up or from −8 down; also: test concentration not given here
[19] = target: NADPH oxidase 4 (Homo sapiens) (UniProt Q9NPH5); test: compounds shifting NOX4 Amplex Red fluorescence – cell-based, HEK293-NOX4, tetracycline-induced, NOX inhibitor project, primary screen (AID 1160); conditions: HEK293-NOX4, Amplex Red H2O2 fluorescence, 45 min; higher = more signal, called active from +8 up or from −8 down
[20] = target: NADPH oxidase 5 (Homo sapiens) (UniProt Q96PH1); test: compounds shifting NOX5 Amplex Red fluorescence – cell-based, HEK293-NOX5, NOX inhibitor project, primary screen (AID 1161); conditions: HEK293-NOX5, ionomycin, 45 min, higher = more signal
Chain of NADPH oxidase 5 (Homo sapiens) (Q96PH1 whole entry, looked up): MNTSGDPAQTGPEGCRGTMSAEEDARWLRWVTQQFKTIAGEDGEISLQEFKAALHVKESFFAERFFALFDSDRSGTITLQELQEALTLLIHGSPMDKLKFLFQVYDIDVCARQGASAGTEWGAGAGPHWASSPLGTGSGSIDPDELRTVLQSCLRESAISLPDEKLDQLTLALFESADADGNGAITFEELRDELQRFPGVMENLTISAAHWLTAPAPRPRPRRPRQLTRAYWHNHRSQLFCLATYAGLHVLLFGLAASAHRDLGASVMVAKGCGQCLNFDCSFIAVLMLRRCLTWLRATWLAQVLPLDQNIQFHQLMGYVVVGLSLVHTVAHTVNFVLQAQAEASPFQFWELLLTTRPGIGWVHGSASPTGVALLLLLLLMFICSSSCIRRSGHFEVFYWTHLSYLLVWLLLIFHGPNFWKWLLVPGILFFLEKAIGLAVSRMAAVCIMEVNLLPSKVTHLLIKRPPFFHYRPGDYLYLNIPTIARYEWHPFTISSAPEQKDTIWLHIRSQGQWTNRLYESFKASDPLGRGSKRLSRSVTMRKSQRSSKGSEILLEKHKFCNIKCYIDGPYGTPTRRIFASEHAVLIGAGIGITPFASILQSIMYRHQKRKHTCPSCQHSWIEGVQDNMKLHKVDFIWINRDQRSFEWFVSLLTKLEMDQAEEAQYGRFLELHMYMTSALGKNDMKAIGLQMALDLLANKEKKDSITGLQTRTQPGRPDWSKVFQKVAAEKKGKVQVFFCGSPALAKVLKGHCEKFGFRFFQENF

Chain of NADPH oxidase 4 (Homo sapiens) (Q9NPH5 whole entry, looked up): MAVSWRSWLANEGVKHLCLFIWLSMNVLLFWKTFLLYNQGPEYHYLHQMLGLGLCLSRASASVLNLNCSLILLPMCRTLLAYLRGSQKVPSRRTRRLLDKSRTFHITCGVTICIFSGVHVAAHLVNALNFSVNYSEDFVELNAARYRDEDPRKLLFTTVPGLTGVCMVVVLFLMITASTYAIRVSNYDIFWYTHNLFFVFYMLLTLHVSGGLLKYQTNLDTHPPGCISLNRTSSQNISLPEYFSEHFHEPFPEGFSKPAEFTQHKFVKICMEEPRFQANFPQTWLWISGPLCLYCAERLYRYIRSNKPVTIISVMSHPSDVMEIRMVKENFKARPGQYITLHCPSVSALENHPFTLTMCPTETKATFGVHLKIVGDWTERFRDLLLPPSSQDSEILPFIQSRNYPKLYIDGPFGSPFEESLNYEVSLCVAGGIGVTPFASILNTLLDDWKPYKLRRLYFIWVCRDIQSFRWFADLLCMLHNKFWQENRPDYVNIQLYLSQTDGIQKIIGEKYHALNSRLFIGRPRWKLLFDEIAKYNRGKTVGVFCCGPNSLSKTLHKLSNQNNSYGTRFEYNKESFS
Chain of NADPH oxidase 2 (Homo sapiens) (P04839 whole entry, looked up): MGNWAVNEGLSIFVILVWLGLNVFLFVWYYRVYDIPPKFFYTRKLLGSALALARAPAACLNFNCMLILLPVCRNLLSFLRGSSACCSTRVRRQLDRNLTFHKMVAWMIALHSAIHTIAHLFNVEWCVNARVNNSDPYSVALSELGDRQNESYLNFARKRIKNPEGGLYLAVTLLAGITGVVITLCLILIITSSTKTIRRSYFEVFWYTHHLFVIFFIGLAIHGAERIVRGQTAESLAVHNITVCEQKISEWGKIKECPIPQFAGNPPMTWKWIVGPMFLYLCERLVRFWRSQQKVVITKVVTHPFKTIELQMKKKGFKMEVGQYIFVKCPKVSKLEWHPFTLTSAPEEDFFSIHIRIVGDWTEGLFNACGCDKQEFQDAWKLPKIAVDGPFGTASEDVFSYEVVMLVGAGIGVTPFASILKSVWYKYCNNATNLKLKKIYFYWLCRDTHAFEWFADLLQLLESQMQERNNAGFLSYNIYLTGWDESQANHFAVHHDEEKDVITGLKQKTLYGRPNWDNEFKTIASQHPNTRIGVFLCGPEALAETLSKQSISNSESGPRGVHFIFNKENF
Chain of Torsin-1A (Homo sapiens) (O14656 whole entry, looked up): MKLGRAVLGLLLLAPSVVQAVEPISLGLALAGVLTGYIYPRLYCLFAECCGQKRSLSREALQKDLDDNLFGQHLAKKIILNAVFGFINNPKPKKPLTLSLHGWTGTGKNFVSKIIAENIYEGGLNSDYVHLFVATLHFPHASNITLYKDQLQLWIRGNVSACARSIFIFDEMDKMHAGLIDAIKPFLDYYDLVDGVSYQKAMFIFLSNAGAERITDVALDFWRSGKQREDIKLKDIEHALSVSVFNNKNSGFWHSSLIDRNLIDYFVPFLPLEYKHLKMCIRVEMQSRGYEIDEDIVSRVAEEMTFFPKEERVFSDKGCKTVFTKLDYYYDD
Chain of Streptavidin (Streptomyces avidinii) (P22629 whole entry, looked up): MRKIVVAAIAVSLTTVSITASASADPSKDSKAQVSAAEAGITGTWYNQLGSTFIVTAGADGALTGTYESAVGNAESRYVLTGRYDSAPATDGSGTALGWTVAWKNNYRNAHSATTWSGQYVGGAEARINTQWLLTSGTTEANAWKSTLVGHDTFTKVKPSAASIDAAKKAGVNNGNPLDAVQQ

Compound | composite z-score [1] | z-score [2] | z-score [3] | z-score [4] | z-score [5] | composite z-score [6] | composite z-score [7] | composite z-score (Torsin-1A (Homo sapiens) [8]) | composite z-score (Torsin-1A (Homo sapiens) [9]) | composite z-score [10] | z-score [11] | composite z-score [12] | z-score [13] | z-score [14] | z-score [15] | z-score [16] | z-score [17] | z-score [18] | z-score [19] | z-score [20]
O=C(NC1CC1)[C@@H]1c2ccccc2C(=O)N(Cc2cc(F)cc(C(F)(F)F)c2)[C@H]1c1ccc(CO)cc1 | 0.518 | -0.335 (inactive) | -0.435 (inactive) | 0.001 (inactive) | 0.162 (inactive) | -0.685 | -0.0468 | 0.517 | 0.543 | -0.296 | -0.857 (inactive) | -0.205 | 1.88 (inactive) | 0.115 (inactive) | 0.943 (inactive) | 0.0358 (inactive) | -0.185 | -0.0603 (inactive) | 0.463 (inactive) | 0.515
[N-]=[N+]=Nc1ccccc1C[C@]1(C(=O)N2CCCCC2)COC(c2ccc(OCCCO)cc2)=N1 | 0.427 | -4.35 (inactive) | 1.38 (inactive) | 1.01 (inactive) | -0.57 (inactive) | 1.22 | 0.0108 | 0.552 | 0.742 | -0.385 | 0.891 (inactive) | 0.371 | 23.1 (active) | 9.64 (active) | 3.34 (inactive) | 1.77 (inactive) | -0.391 | -4.46 (inactive) | -0.826 (inactive) | -1.79
COC(=O)[C@@]1(Cc2ccccc2)[C@H]2c3cc(C(=O)N4CCCC4)n(Cc4ccc(O)c(OC)c4)c3C[C@H]2CN1C(=O)c1ccccc1 | 0.343 | -2.34 (inactive) | 0.633 (inactive) | 2.5 (inactive) | 0.333 (inactive) | 0.211 | 0.198 | -0.0034 | 0.0381 | -1.39 | -1.64 (inactive) | 0.0147 | 3.85 (inactive) | 0.496 (inactive) | 0.393 (inactive) | 0.618 (inactive) | -0.347 | -2.57 (inactive) | -6.07 (inactive) | -3.82
O=C(CS)NCCCCCNC(=O)[C@@H]1C[C@@H]2C(=O)NCC(=O)N2[C@@H]1c1cccc(OCCO)c1 | 0.134 | -0.556 (inactive) | -1.2 (inactive) | -0.268 (inactive) | 0.0712 (inactive) | -0.774 | 0.136 | 0.396 | -0.0657 | 1.77 | 3.02 (inactive) | 0.269 | 2.11 (inactive) | 0.151 (inactive) | -1.32 (inactive) | -1.85 (inactive) | 1.86 | 1.52 (inactive) | 1.06 (inactive) | 1.49
C=CC[C@]1(C(N)=O)N=C(c2ccc(OCCCO)cc2)O[C@H]1c1ccccc1 | 0.555 | -1.01 (inactive) | -0.717 (inactive) | 0.652 (inactive) | -0.806 (inactive) | 0.186 | -0.168 | 2.79 | 2.33 | -0.406 | -0.0378 (inactive) | -0.0057 | 6.38 (inactive) | 1.44 (inactive) | 0.99 (inactive) | 0.765 (inactive) | -0.039 | 0.737 (inactive) | 0.676 (inactive) | 0.145
COc1cc2c(cc1O)C=[N+](Cc1cc3c(cc1Br)OCO3)CC2 | -0.234 | -2.14 (inactive) | -0.304 (inactive) | -0.671 (inactive) | 0.945 (inactive) | -1.88 | -0.154 | -0.39 | -0.945 | -0.216 | -0.167 (inactive) | -0.237 | 3 (inactive) | 0.472 (inactive) | 2.26 (inactive) | 0.154 (inactive) | -0.273 | -3.59 (inactive) | -2.72 (inactive) | -3.37
C=CCOC(=O)[C@H]1[C@@H]2C(=O)O[C@@H](c3ccccc3)[C@@H](c3ccccc3)N2[C@@H](c2ccc(OCCOC(=O)[C@@H]3C[C@@H]4C(=O)N5CCC[C@H]5C(=O)N4[C@@H]3c3cccc(OCCO)c3)cc2)[C@]12C(=O)Nc1ccc(I)cc12 | 0.535 | -0.402 (inactive) | -0.615 (inactive) | 0.423 (inactive) | -0.633 (inactive) | 0.763 | 0.944 | 0.821 | 0.573 | 2.18 | -0.811 (inactive) | 1.53 | 4.52 (inactive) | 2.5 (inactive) | 1.25 (inactive) | 1.5 (inactive) | -0.679 | 1.86 (inactive) | 0.833 (inactive) | 1.49
[N-]=[N+]=NCc1ccccc1[C@@H]1OC(c2ccc(OCCCO)cc2)=N[C@]1(CCS(=O)(=O)c1ccccc1)C(N)=O | 1.2 | -0.369 (inactive) | 1.47 (inactive) | -0.128 (inactive) | -0.785 (inactive) | 0.982 | 0.393 | 1.41 | 1.26 | 0.99 | 1.06 (inactive) | 0.428 | 26.4 (active) | 14.7 (active) | 0.618 (inactive) | 1.75 (inactive) | -0.353 | -0.282 (inactive) | 1.13 (inactive) | 2.23
O=C1[C@H]2C=C(Br)[C@H](C[C@@H]2OCCCCCCO)[C@@]12CO2 | 0.255 | 0.993 (inactive) | 0.41 (inactive) | 0.577 (inactive) | 1.71 (inactive) | -0.29 | -0.024 | 0.36 | 0.12 | 0.129 | -1.69 (inactive) | -0.101 | 1.53 (inactive) | 0.318 (inactive) | 1.2 (inactive) | 0.501 (inactive) | -0.276 | 0.486 (inactive) | 0.633 (inactive) | -0.292
